Several values for one entry are separate records, joined by “and”; a condition that tells them apart may be missing. Identical values can stand only once. Whole data set: some 2,900 compounds, median “NF-kB SEAP reporter activity, fold change vs agonist alone” near 0.99, cut for the highest 2% near 2.6. The sample as a whole holds a higher share of the highest values than the screen did.

Assay [1] deals with RAW-Dual. Description: NF-kB SEAP reporter activity, fold change vs agonist alone; cytotoxicity flag (confluency mask): not cytotoxic; higher = enhanced NF-kB activity. Put shortly: (§1)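 Cytotoxic wells were those whose IncuCyte confluency was below 70% of agonist controls in both mask sets. The cells were RAW-Dual macrophages at 50,000 cells/well in DMEM on 384-well plates, dosed with 50 nL of library stock by pin tool, stimulated with a PRR agonist 1 h later, and kept at 37 °C, 5% CO2 for 20 hours. IRF and NF-κB reporter activity, as fold change over agonist-alone wells, came from supernatant read by QuantiLuc luminescence and QuantiBlue absorbance, respectively.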

Assay [2] relates to RAW-Dual. The experiment in a line: NF-kB SEAP reporter activity, fold change vs agonist alone; higher = enhanced NF-kB activity. The essentials: as §1
Assay [3] deals with RAW-Dual. The experiment in a line: NF-kB SEAP reporter activity, fold change vs agonist alone; cytotoxicity flag (confluency mask): cytotoxic (confluency <70% of control); higher = enhanced NF-kB activity. Put shortly:
as §1

[4] abbreviates: agonist: ODN 1826 (TLR9) 0.5 ug/mL.
[5] abbreviates: agonist: Pam2CSK4 (TLR2/6) 0.1 ug/mL.
Setting [6] is: agonist: Pam3CSK4 (TLR2/1) 0.1 ug/mL.
Where [7] appears, read: library stock concentration (final ~1000-fold dilution): 10 mM, cytotoxicity flag (confluency mask): not cytotoxic, agonist: Imiquimod (TLR7) […].
Setting [8] is: library stock concentration (final ~1000-fold dilution): 10 mM, cytotoxicity flag (confluency mask): not cytotoxic, agonist: MPLA (TLR4) […].

Take `O=C(c1c(F)ccc(NS(=O)(=O)N2CCC(F)C2)c1F)c1c[nH]c2ncc(-c3cnc(C4CC4)nc3)cc12` (stereo not drawn) (library stock concentration (final ~1000-fold dilution): 10 mM): the “NF-kB SEAP reporter activity” value is 3.62 in assay [1] (agonist: LPS (TLR4) 0.1 ug/mL), 1.42 in assay [1] (setting [4]), 0.526 in assay [1] (setting [5]) and 0.5 in assay [1] (setting [6]).
Consider `COc1ccc(F)c(F)c1C(=O)c1cnc(NC2CCN(S(C)(=O)=O)CC2)nc1N`, for which the “NF-kB SEAP reporter activity” value stood at 0.977 in assay [2] (setting [7]) and 0.905 in assay [2] (setting [8]).
For `O=C(c1c(F)ccc(NS(=O)(=O)N2CCC(F)C2)c1F)c1c[nH]c2ncc(-c3cnc(C4CC4)nc3)cc12` (stereo not drawn), the “NF-kB SEAP reporter activity” value worked out at 1.12 in assay [2] (setting [7]) and 1.52 in assay [2] (setting [8]).
The like results for `CCCS(=O)(=O)Nc1ccc(F)c(C(=O)c2c[nH]c3ncc(-c4ccc(Cl)cc4)cc23)c1F` were, in that order, 1.1 and 1.3.
`CCCS(=O)(=O)Nc1ccc(F)c(C(=O)c2c[nH]c3ncc(Cl)cc23)c1F`: the “NF-kB SEAP reporter activity” value is 0.891 in assay [2] (setting [7]) and 1.34 in assay [2] (setting [8]).
In the case of `CCCS(=O)(=O)Nc1ccc(F)c(C(=O)c2c[nH]c3ncc(Cl)cc23)c1F` (library stock concentration (final ~1000-fold dilution): 10 mM), the “NF-kB SEAP reporter activity” value in assay [1] (agonist: LPS (TLR4) 0.1 ug/mL) is 1.48; in assay [1] (setting [4]), 0.781; in assay [1] (setting [5]) it was 0.389; in assay [1] (setting [6]) it was 0.505.
As for `O=C(O)c1ccc(-c2c[nH]c3ncc(-c4ccccc4)cc23)cc1C1CCCC1` (library stock concentration (final ~1000-fold dilution): 10 mM), the “NF-kB SEAP reporter activity” value in assay [1] (agonist: LPS (TLR4) 0.1 ug/mL) was 1.15; in assay [1] (setting [4]) it was 0.388; in assay [1] (setting [5]), 0.646; in assay [1] (setting [6]) it was 0.497.
On the same counts, the results for `CCN(C)S(=O)(=O)Nc1ccc(F)c(C(=O)c2c[nH]c3ncc(-c4cnc(C5CC5)nc4)cc23)c1F` (library stock concentration (final ~1000-fold dilution): 10 mM) are 3.3, 1.55, 0.469 and 0.764.
For `CCCS(=O)(=O)Nc1ccc(F)c(C(=O)c2c[nH]c3ncc(-c4ccc(Cl)cc4)cc23)c1F` (library stock concentration (final ~1000-fold dilution): 10 mM), the “NF-kB SEAP reporter activity” value came to 0.99 in assay [1] (agonist: LPS (TLR4) 0.1 ug/mL), 0.941 in assay [1] (setting [4]), 0.4 in assay [1] (setting [5]) and 0.411 in assay [1] (setting [6]).
As for `O=C(O)c1ccc(-c2c[nH]c3ncc(-c4ccccc4)cc23)cc1C1CCCC1`, the “NF-kB SEAP reporter activity” value in assay [2] (setting [7]) came to 0.374; in assay [2] (setting [8]), 1.16.
For `COc1ccc(F)c(F)c1C(=O)c1cnc(NC2CCN(S(C)(=O)=O)CC2)nc1N` (library stock concentration (final ~1000-fold dilution): 10 mM), the “NF-kB SEAP reporter activity” value is 0.194 in assay [1] (agonist: LPS (TLR4) 0.1 ug/mL), 0.985 in assay [1] (setting [4]), 0.0957 in assay [1] (setting [5]) and 1.16 in assay [1] (setting [6]).
On to `CCN(C)S(=O)(=O)Nc1ccc(F)c(C(=O)c2c[nH]c3ncc(-c4cnc(C5CC5)nc4)cc23)c1F`, for which the “NF-kB SEAP reporter activity” value in assay [2] (setting [7]) is 1.24; in assay [2] (setting [8]), 1.62.
On the same counts, the results for `CCNC(=O)Nc1ccc(-c2nc3c(c(N4CCOCC4C)n2)CCN(C2COC2)C3)cc1` (stereo not drawn) are 0.771 and 1.23.
On to `CCNC(=O)Nc1ccc(-c2nc3c(c(N4CCOCC4C)n2)CCN(C2COC2)C3)cc1` (stereo not drawn) (library stock concentration (final ~1000-fold dilution): 10 mM), for which the “NF-kB SEAP reporter activity” value in assay [1] (agonist: LPS (TLR4) 0.1 ug/mL) was 0.974; in assay [1] (setting [4]) it was 0.705; in assay [1] (setting [5]) it was 0.395; in assay [1] (setting [6]), 0.411.
The like results for `Cc1nc(NC(=O)N2CCCC2C(N)=O)sc1-c1csc(C(C)(C)C)n1` (stereo not drawn) (library stock concentration (final ~1000-fold dilution): 10 mM) were, in that order, 0.881, 1.41, 1.32 and 1.
Turning to `Cc1nc(NC(=O)N2CCCC2C(N)=O)sc1-c1csc(C(C)(C)C)n1` (stereo not drawn), the “NF-kB SEAP reporter activity” value in assay [2] (setting [7]) stood at 1.01; in assay [2] (setting [8]), 0.941.
On the same counts, the results for `CC(C)N(CCCNC(=O)Nc1ccc(C(C)(C)C)cc1)CC1OC(n2ccc3c(N)ncnc32)C(O)C1O` (stereo not drawn) are 1.02 and 0.984.
`CC(C)N(CCCNC(=O)Nc1ccc(C(C)(C)C)cc1)CC1OC(n2ccc3c(N)ncnc32)C(O)C1O` (stereo not drawn) (library stock concentration (final ~1000-fold dilution): 10 mM): the “NF-kB SEAP reporter activity” value in assay [1] (agonist: LPS (TLR4) 0.1 ug/mL) came to 0.953; in assay [1] (setting [4]) it was 1.05; in assay [1] (setting [5]), 0.991; in assay [1] (setting [6]), 1.14.
`C=C(C)C1CCC2(C(=O)O)CCC3(C)C(CCC4C5(C)CCC(O)C(C)(C)C5CCC43C)C12` (stereo not drawn): the “NF-kB SEAP reporter activity” value amounted to 1.04 in assay [2] (setting [7]) and 1.1 in assay [2] (setting [8]).
In the case of `C=C(C)C1CCC2(C(=O)O)CCC3(C)C(CCC4C5(C)CCC(O)C(C)(C)C5CCC43C)C12` (stereo not drawn) (library stock concentration (final ~1000-fold dilution): 10 mM), the “NF-kB SEAP reporter activity” value in assay [1] (agonist: LPS (TLR4) 0.1 ug/mL) amounted to 1.45; in assay [1] (setting [4]) it was 0.913; in assay [1] (setting [5]), 0.832; in assay [1] (setting [6]) it was 1.14.
Turning to `O=C(NCCCNc1nc(Nc2cccc(CN3CCOCC3)c2)ncc1C1CC1)C1CCC1` (library stock concentration (final ~1000-fold dilution): 10 mM), the “NF-kB SEAP reporter activity” value in assay [1] (agonist: LPS (TLR4) 0.1 ug/mL) was 2.49 and 3.77; in assay [1] (setting [4]) it was 0.595 and 0.333; in assay [1] (setting [5]), 2.26 and 2.33; in assay [1] (setting [6]), 4.25 and 3.71.
Regarding `CN1CCc2cc(Nc3ncc(C4CC4)c(NCCCNC(=O)C4CCC4)n3)ccc2C1`, the “NF-kB SEAP reporter activity” value in assay [2] (library stock concentration (final ~1000-fold dilution): 10 mM, cytotoxicity flag (confluency mask): cytotoxic (confluency <70% of control), agonist: Imiquimod (TLR7) […]) was determined as 0.243; in assay [2] (library stock concentration (final ~1000-fold dilution): 10 mM, cytotoxicity flag (confluency mask): cytotoxic (confluency <70% of control), agonist: MPLA (TLR4) […]) it was 0.288.
With `O=C(NCCCNc1nc(Nc2cccc(NC(=O)N3CCCC3)c2)ncc1I)c1cccs1` (library stock concentration (final ~1000-fold dilution): 10 mM), the “NF-kB SEAP reporter activity” value in assay [3] (agonist: LPS (TLR4) 0.1 ug/mL) was 0.329 and 0.35; in assay [3] (setting [4]), 0.729 and 1.48; in assay [3] (setting [5]), 0.0917 and 0.128; in assay [3] (setting [6]), 0.252 and 0.376.
`CN1CCc2cc(Nc3ncc(C4CC4)c(NCCCNC(=O)C4CCC4)n3)ccc2C1` (library stock concentration (final ~1000-fold dilution): 10 mM): the “NF-kB SEAP reporter activity” value in assay [3] (agonist: LPS (TLR4) 0.1 ug/mL) was 0.23; in assay [3] (setting [4]), 0.207; in assay [3] (setting [5]), 0.0969; in assay [3] (setting [6]), 0.211.
For the compound `CC(C)(C)c1[nH]cnc1C=c1[nH]c(=O)c(=Cc2ccccc2)[nH]c1=O` (library stock concentration (final ~1000-fold dilution): 10 mM), the “NF-kB SEAP reporter activity” value in assay [1] (agonist: LPS (TLR4) 0.1 ug/mL) was 6.1; in assay [1] (setting [4]) it was 3.37; in assay [1] (setting [5]), 2.02; in assay [1] (setting [6]), 2.3.
In the case of `O=c1[nH]cnc2ccccc12`, the “NF-kB SEAP reporter activity” value amounted to 0.847 in assay [2] (setting [7]) and 0.983 in assay [2] (setting [8]).
`CC(C)(C)c1[nH]cnc1C=c1[nH]c(=O)c(=Cc2ccccc2)[nH]c1=O`: the results for the “NF-kB SEAP reporter activity” value in assay [2] (setting [7]) and in assay [2] (setting [8]) were 2.47 and 2.5, respectively.
In the case of `O=c1[nH]cnc2ccccc12` (library stock concentration (final ~1000-fold dilution): 10 mM), the “NF-kB SEAP reporter activity” value in assay [1] (agonist: LPS (TLR4) 0.1 ug/mL) worked out at 1.14; in assay [1] (setting [4]), 0.991; in assay [1] (setting [5]), 1.05; in assay [1] (setting [6]), 1.08.
Take `O=C(Nc1ccc(O)c(C(=O)O)c1)c1cccc(NC(=O)c2ccco2)c1` (library stock concentration (final ~1000-fold dilution): 10 mM): the “NF-kB SEAP reporter activity” value in assay [1] (agonist: LPS (TLR4) 0.1 ug/mL) was 0.971; in assay [1] (setting [4]), 0.895; in assay [1] (setting [5]) it was 1.05; in assay [1] (setting [6]), 1.06.
Consider `O=C(Nc1ccc(O)c(C(=O)O)c1)c1cccc(NC(=O)c2ccco2)c1`, for which the “NF-kB SEAP reporter activity” value in assay [2] (setting [7]) came out at 0.942; in assay [2] (setting [8]), 0.969.
For the compound `Cl.Cl.c1cc(-c2nc3ccc(OCCCN4CCCC4)cc3o2)ccc1OCCCN1CCCC1` (library stock concentration (final ~1000-fold dilution): 1 mM), the “NF-kB SEAP reporter activity” value in assay [1] (agonist: LPS (TLR4) 0.1 ug/mL) is 0.935; in assay [1] (setting [4]) it was 0.224; in assay [1] (setting [5]) it was 1.11; in assay [1] (setting [6]), 1.06.
In the case of `Cl.Cl.c1cc(-c2nc3ccc(OCCCN4CCCC4)cc3o2)ccc1OCCCN1CCCC1`, the “NF-kB SEAP reporter activity” value was found to be 1.27 in assay [2] (library stock concentration (final ~1000-fold dilution): 1 mM, cytotoxicity flag (confluency mask): not cytotoxic, agonist: Imiquimod (TLR7) […]) and 1.08 in assay [2] (library stock concentration (final ~1000-fold dilution): 1 mM, cytotoxicity flag (confluency mask): not cytotoxic, agonist: MPLA (TLR4) […]).

(Values after the supplement of paper PMC10037445.)
